Assay results published in PubChem BioAssay.
The source made the active and inactive calls.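 The calls were made as follows, unless noted: active = compounds giving at least 50% inhibition in the cell-based MKP-3 phosphatase rescue imaging test; inactive = the rest.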

Key:
[1] = inhibitors of TNFa-induced NFkB p65 translocation, primary screen, imaging, HUVEC, MLSMR starter and 10KST1 sets (AID 438;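 active = inhibition above 20% together with a positive visual image hit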;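 also: compound added about 3h40 before a 20 min TNFalpha stimulation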;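 as to inhibition: signal is the nuclear over cytoplasmic p65 intensity ratio per well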); conditions: HUVEC TNFa-induced p65 nuclear translocation; cell count: measured here: nuclei count (cytotoxicity indicator), at 2.08 µM unless noted; inhibition: at 2 µM, stronger effect = higher value unless noted
[2] = endothelial E-selectin expression blockers – imaging, HUVEC, immunofluorescence, MLSMR starter and 10KST1 sets, primary screen (AID 487;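 active = visually confirmed hit in the image check and inhibition above 20%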;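 as to inhibition: signal is fraction of cell area covered by stained E-selectin grains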;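 as to nuclei count: 100% = median nuclei count of all wells on the same plate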); conditions: HUVEC TNFalpha-induced E-selectin immunofluorescence imaging, at 2 µM; inhibition: stronger effect = higher value; nuclei count: measured here: cell number, toxicity
[3] = Primary imaging screen for DUSP6 inhibitors that restore phospho-Erk in transfected HeLa cells, chemical complementation (AID 609); conditions: HeLa MKP-3 transfected, phospho-Erk imaging KS statistic, at 10 µM;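 as to inhibition: phospho-Erk level distribution per well compared with pooled transfected vehicle control wells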
[4] = target: Dual specificity protein phosphatase 6 (Homo sapiens) (UniProt Q16828); assay: as above; conditions: HeLa MKP-3 transfected, phospho-Erk imaging KS statistic, at 10 µM, stronger effect = higher value
Chain of Dual specificity protein phosphatase 6 (Homo sapiens) (Q16828 whole entry, looked up): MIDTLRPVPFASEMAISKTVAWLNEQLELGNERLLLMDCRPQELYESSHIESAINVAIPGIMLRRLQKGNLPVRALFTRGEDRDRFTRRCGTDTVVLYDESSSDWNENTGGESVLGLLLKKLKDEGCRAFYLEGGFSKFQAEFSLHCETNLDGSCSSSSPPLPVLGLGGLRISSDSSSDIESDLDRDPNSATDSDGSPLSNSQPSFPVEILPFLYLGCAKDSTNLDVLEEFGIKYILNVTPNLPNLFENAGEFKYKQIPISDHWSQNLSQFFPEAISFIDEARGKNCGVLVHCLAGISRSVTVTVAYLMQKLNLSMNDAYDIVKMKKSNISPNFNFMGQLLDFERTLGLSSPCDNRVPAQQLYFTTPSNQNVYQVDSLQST

[5] = target: Voltage-gated potassium channel subunit beta-2 (Rattus norvegicus) (UniProt P62483); assay: inhibitors of rat Kvbeta2 reductase activity – biochemical, NADPH fluorescence, primary screen (AID 622;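 active = fluorescence slope higher than the sample average by over 3 SD, cut at about -0.22 in these data, passing the limit was not always enough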;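 also: slope of raw intensity against log time taken from 70 to 1610 s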); conditions: recombinant KvBeta, 4-cyanobenzaldehyde reduction, at 10 µM, stronger effect = higher value
Chain of Voltage-gated potassium channel subunit beta-2 (Rattus norvegicus) (P62483 whole entry, looked up): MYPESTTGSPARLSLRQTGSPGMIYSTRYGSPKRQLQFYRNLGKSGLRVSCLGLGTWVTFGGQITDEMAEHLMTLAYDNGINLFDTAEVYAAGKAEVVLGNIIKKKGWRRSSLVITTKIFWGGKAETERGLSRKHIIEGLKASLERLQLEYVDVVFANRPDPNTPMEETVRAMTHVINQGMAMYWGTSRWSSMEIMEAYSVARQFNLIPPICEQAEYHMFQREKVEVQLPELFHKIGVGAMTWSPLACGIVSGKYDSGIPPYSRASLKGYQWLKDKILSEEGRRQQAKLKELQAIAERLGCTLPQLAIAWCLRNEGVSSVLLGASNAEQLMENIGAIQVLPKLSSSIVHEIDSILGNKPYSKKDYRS

[6] = target: Voltage-gated potassium channel subunit beta-2 (Rattus norvegicus) (UniProt P62483); assay: enhancers of rat Kvbeta2 NADPH turnover – biochemical, NADPH fluorescence, primary screen (AID 623;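 active = NADPH fluorescence slope more negative than the mean of all samples by about 3 SD, 99.7% confidence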;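 also: fluorescence intensity change per second fitted from 20 to 320 s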); conditions: Recombinant KvBeta, NADPH fluorescence decrease slope, 10 min; at 10 µM; stronger effect = lower value
[7] = target: Alpha-2C adrenergic receptor (Homo sapiens) (UniProt P18825); assay: compounds altering alpha2C-coupled GIRK flux – cell-based, HEK293 alpha2C/GIRK1/2, thallium flux, primary screen (AID 624;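 active = fluorescence slope after compound addition differing from the mean of all screened samples at 99.7% confidence, in either direction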;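 also: slope of fluorescence ratio to pre-addition baseline per second over 15 to 24 s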); conditions: thallium flux BTC fluorescence, at 10 µM, actives lie on both sides
Chain of Alpha-2C adrenergic receptor (Homo sapiens) (P18825 whole entry, looked up): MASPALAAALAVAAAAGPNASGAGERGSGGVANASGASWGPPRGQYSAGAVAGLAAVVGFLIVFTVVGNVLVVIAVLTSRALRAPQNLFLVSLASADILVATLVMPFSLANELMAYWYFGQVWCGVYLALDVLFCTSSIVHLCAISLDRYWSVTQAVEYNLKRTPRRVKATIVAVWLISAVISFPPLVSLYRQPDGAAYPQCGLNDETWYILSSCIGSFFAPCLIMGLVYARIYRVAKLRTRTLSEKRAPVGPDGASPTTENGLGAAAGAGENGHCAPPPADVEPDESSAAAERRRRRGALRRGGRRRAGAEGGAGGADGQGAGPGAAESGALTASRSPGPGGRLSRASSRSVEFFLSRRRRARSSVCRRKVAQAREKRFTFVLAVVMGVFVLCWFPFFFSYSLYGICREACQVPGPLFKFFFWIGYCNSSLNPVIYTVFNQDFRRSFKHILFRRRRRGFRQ

[8] = inhibitors of larval lipid processing in zebrafish, primary screen, whole organism, PED6 fluorescence, gall bladder and intestine (AID 686;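 active = a full or partial loss of lipid-probe fluorescence in the fish gall bladder, intestine or both, judged by eye; inactive = no fluorescence loss, or compound toxic to the fish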;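 also: larvae 5 to 7 days old with five fish per well; signal comes from phospholipase A2 cleavage of quenched PED6 carried via bile; overnight exposure to compound and PED6 before scoring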); conditions: Zebrafish larvae PED6 lipid processing, fluorescence scoring
[9] = loss of swimming-algae plug formation – whole organism, Chlamydomonas reinhardtii, WT vs cilia-less mutant, absorbance, 96-well, primary screen (AID 463189;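 active = inhibition at or above 50% relative to wild type and mutant plate controls; inactive = inhibition below 50%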;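 also: 0% = wild type cc124 cells in DMSO and 100% = ciliumless bld1 mutant cells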); conditions: Chlamydomonas reinhardtii gravitaxis, OD600 absorbance, 2 days; at 10 µM; stronger effect = higher value
[10] = target: Muscarinic acetylcholine receptor M4 (Homo sapiens) (UniProt P08173); assay: M4-linked GIRK flux change, two-sided – cell-based, HEK293 M4/GIRK, thallium flux, BTC-AM, M4 allosteric agonist project, primary screen (AID 625;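 active = fluorescence slope after compound addition differing from the mean of all tested samples at 99.7% confidence, mostly higher but some lower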;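 also: thallium influx through GIRK channels coupled to M4 in HEK293 cells with BTC-AM dye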); conditions: at 10 µM, actives lie on both sides
Chain of Muscarinic acetylcholine receptor M4 (Homo sapiens) (P08173 whole entry, looked up): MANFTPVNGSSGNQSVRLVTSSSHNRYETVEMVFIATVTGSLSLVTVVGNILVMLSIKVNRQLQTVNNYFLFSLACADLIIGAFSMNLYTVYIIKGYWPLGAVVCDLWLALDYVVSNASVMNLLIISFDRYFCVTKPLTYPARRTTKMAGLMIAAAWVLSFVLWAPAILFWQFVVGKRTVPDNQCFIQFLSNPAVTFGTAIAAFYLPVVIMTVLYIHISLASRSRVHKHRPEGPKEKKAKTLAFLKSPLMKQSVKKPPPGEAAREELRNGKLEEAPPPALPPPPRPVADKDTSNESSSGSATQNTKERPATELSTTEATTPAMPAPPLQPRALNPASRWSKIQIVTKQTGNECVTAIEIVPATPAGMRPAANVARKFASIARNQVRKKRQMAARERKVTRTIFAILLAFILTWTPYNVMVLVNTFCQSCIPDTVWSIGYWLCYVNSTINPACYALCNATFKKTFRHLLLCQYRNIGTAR

[11] = measured here: cell density z-score
[12] = measured here: nuclear c-Myc green intensity z-score
[13] = measured here: nuclear pErk red intensity z-score, stronger effect = higher value

| Compound | cell count [1] | inhibition [1] | inhibition [2] | nuclei count [2] [%] | z-score [3, 11] | z-score [3, 12] | z-score [3, 13] | inhibition [4] | fluorescence slope [5] | NADPH fluorescence slope [6] | slope [7] | outcome [8] | inhibition [9] | fluorescence slope [10] |
| --- | --- | --- | --- | --- | --- | --- | --- | --- | --- | --- | --- | --- | --- | --- |
| CCCCc1nc2ccccc2c(=O)n1-c1ccccc1O | 619 | -3.2% (inactive) | -6.5% (inactive) | 178 | -0.399 | 0.344 | 1.46 | -4.78% (inactive) | -0.36 (inactive) | 5.8e-06 (inactive) | 0.00524 (inactive) | inactive | 2.52% (inactive) | – |
| CCN(CC)CCCC(C)N=C(c1ccccc1)c1c(O)n(C)c(=O)n(C)c1=O (centres undefined) | 617 | -1.4% (inactive) | -14.1% (inactive) | 134 | 0.00172 | -0.468 | 1.57 | -1.12% (inactive) | -0.507 (inactive) | -7.1e-05 (inactive) | 0.00446 (inactive) | inactive | 8.34% (inactive) | – |
| CCOC(=O)[C@]1(C#N)[C@@H]2C=CC(C(C)=O)=CN2[C@@H](C(N)=O)[C@@H]1c1ccsc1 | 560 | -5.3% (inactive) | -130% (inactive) | 212 | 0.77 | 0.227 | -0.321 | -2.91% (inactive) | -0.358 (inactive) | -1.4e-05 (inactive) | -0.00125 (inactive) | inactive | 13.7% (inactive) | – |
| COc1cccc(CN2CCN(C(=O)COc3ccc4ccccc4c3)CC2)c1 | 430 | -6% (inactive) | -195% (inactive) | 210 | -0.132 | -0.0858 | -0.507 | 11% (inactive) | -0.354 (inactive) | -4.1e-06 (inactive) | 0.00527 (inactive) | inactive | 16.5% (inactive) | – |
| CCCCCCn1c(O)c(C=NCCN2CCCCC2)c(=O)[nH]c1=O | 667 | -17.9% (inactive) | -47.5% (inactive) | 141 | 0.204 | -1.24 | -1.39 | 12.7% (inactive) | -0.423 (inactive) | -2.4e-06 (inactive) | 0.00602 (inactive) | inactive | 12.8% (inactive) | – |
| CCCN(CC#CCO)CCC | 701 | 11.7% (inactive) | -121% (inactive) | 162 | 0.317 | 1.4 | 0.749 | -11.4% (inactive) | -0.448 (inactive) | -4.9e-05 (inactive) | – | inactive | -2.44% (inactive) | 0.00435 (inactive) |
| Nc1ncc(P(=S)(N2CCOCC2)N2CCOCC2)s1 | 452 | -2.7% (inactive) | -296% (inactive) | 169 | -0.00628 | -0.183 | -1.06 | 4.37% (inactive) | -0.461 (inactive) | -8.8e-05 (inactive) | – | inactive | 11.1% (inactive) | 0.00503 (inactive) |
| CCCCNC(=O)Nc1ccc(C(O)(C(=O)OC)C(F)(F)F)cc1 (centres undefined) | 632 | -8.8% (inactive) | 7.1% (inactive) | 154 | 0.744 | -1.2 | 0.72 | 18.4% (inactive) | -0.482 (inactive) | -4.8e-05 (inactive) | – | inactive | 8.19% (inactive) | 0.00513 (inactive) |
| CNC(=O)N(C)c1nnc(C(C)(C)C)s1 | 642 | -6.4% (inactive) | -26% (inactive) | 73.8 | -3.07 | 0.0042 | -1.4 | 11.9% (inactive) | -0.502 (inactive) | -9.9e-05 (inactive) | – | inactive | 119% (active) | 0.00657 (inactive) |
| O=C(CN1CCN(CCO)CC1)Nc1ccc(Cl)cc1C(=O)c1ccccc1 | 431 | -4% (inactive) | -88.6% (inactive) | 154 | 0.92 | -0.897 | 0.82 | 11.9% (inactive) | -0.465 (inactive) | -0.000121 (inactive) | – | inactive | 12% (inactive) | 0.00435 (inactive) |
| CCOC(=O)c1cc(C)n(CCc2cnc[nH]2)c1C | 561 | 2.4% (inactive) | -44.2% (inactive) | 123 | -1.19 | -0.0641 | 0.767 | -2.59% (inactive) | -0.47 (inactive) | -9.2e-05 (inactive) | – | inactive | -3.61% (inactive) | 0.00519 (inactive) |
| Cc1c(N=Cc2c(O)n(Cc3ccco3)c(=O)[nH]c2=O)c(=O)n(-c2ccccc2)n1C | 591 | -1.8% (inactive) | -156% (inactive) | 133 | 0.39 | 0.06 | -0.372 | 11.4% (inactive) | -0.492 (inactive) | -0.000124 (inactive) | – | inactive | 11.7% (inactive) | 0.00411 (inactive) |
| CC1CN=C(Nc2ccc(N(C)C)cc2)S1 (centres undefined) | 666 | 0.8% (inactive) | -22.4% (inactive) | 136 | -0.332 | 0.426 | -0.395 | 3.49% (inactive) | -0.464 (inactive) | -5.1e-05 (inactive) | – | inactive | 9.45% (inactive) | 0.00379 (inactive) |
